# About 2,000 (36%) of roughly 5,500 compounds were called active. About 18% were inconclusive and are not listed. The list shows a part of the results. A number with no mark means an inactive call. No stated cut-off is given here; in the data, active means normalized growth mostly below about 0.91 (no sharp cut-off); inconclusive means no clear call, values can overlap the other calls; inactive means mostly above about 0.92.
# Test: chemical genetic growth profiling, strain panel (AID 1159580);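 further: tested at 20 µM; growth read once vehicle control cultures reached saturation at 30 °C; 1 = growth at the plate median or of vehicle wells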
# Conditions: S. cerevisiae deletion strains, growth OD
# [1] = locus YDL101C, strain DUN1, stronger effect = lower value
# [2] = locus YHR030C, strain SLT2, stronger effect = lower value
compound,measurement,setting,value
Cc1cccc2nc(-c3ccccc3)oc(=O)c12,normalized growth,"locus YAL013W, strain DEP1, stronger effect = lower value",0.966
same,normalized growth,"locus YBR229C, strain ROT2, stronger effect = lower value",0.975
same,normalized growth,[1],0.968
same,normalized growth,"locus YDR150W, strain NUM1, stronger effect = lower value",0.934
same,normalized growth,"locus YEL061C, strain CIN8, stronger effect = lower value",0.936
same,normalized growth,"locus YGR078C, strain PAC10, stronger effect = lower value",0.959
same,normalized growth,"locus YGR229C, strain SMI1, stronger effect = lower value",0.984
same,normalized growth,[2],0.708
same,normalized growth,"locus YHR087W, strain rtc3, stronger effect = lower value",0.953
same,normalized growth,"locus YJL187C, strain SWE1, stronger effect = lower value",0.946
same,normalized growth,"locus YJR043C, strain POL32, stronger effect = lower value",0.971
same,normalized growth,"locus YJR075W, strain HOC1, stronger effect = lower value",0.942
same,normalized growth,"locus YKL190W, strain CNB1, stronger effect = lower value",0.987
same,normalized growth,"locus YLR039C, strain RIC1, stronger effect = lower value",0.826
same,normalized growth,"locus YLR058C, strain SHM2 (second series), stronger effect = lower value",0.968
same,normalized growth,"locus YLR085C, strain ARP6, stronger effect = lower value",0.744 (active)
same,normalized growth,"locus YLR262C, strain YPT6, stronger effect = lower value",0.942
same,normalized growth,"locus YML094W, strain GIM5, stronger effect = lower value",0.88
same,normalized growth,"locus YMR219W, strain ESC1, stronger effect = lower value",0.976
same,normalized growth,"locus YMR263W, strain SAP30, stronger effect = lower value",0.958
same,normalized growth,"locus YMR307W, strain GAS1, stronger effect = lower value",0.735
same,normalized growth,"locus YNL128W, strain TEP1, stronger effect = lower value",0.974
same,normalized growth,"locus YNL153C, strain GIM3, stronger effect = lower value",0.975
same,normalized growth,"locus YNL298W, strain CLA4 (second series), stronger effect = lower value",0.95
same,normalized growth,"locus YNL322C, strain KRE1, stronger effect = lower value",0.983
same,normalized growth,"locus YNR030W, strain Alg12, stronger effect = lower value",0.929
same,normalized growth,"locus YOL006C, strain TOP1, stronger effect = lower value",0.801
same,normalized growth,"locus YPL055C, strain LGE1, stronger effect = lower value",0.781 (active)
same,normalized growth,"locus YPL241C, strain CIN2, stronger effect = lower value",0.915
same,normalized growth,"locus YPR135W, strain CTF4, stronger effect = lower value",0.812
Cc1onc(-c2ccccc2Cl)c1-c1nc2ccccc2c(=O)o1,normalized growth,"locus YAR019C, strain CDC15, stronger effect = lower value",0.97
same,normalized growth,"locus YBL105C, strain PKC1, stronger effect = lower value",0.975
same,normalized growth,"locus YBR135W, strain CKS1, stronger effect = lower value",0.975
same,normalized growth,"locus YBR136W, strain MEC1, stronger effect = lower value",0.973
same,normalized growth,"locus YBR160W, strain CDC28, stronger effect = lower value",0.971
same,normalized growth,"locus YDL017W, strain CDC7, stronger effect = lower value",0.969
same,normalized growth,"locus YDL028C, strain MPS1, stronger effect = lower value",0.979
same,normalized growth,[1],0.963
same,normalized growth,"locus YDL108W, strain KIN28, stronger effect = lower value",0.97
same,normalized growth,"locus YDL132W, strain cdc53, stronger effect = lower value",0.975
same,normalized growth,"locus YDL214C, strain PRR2, stronger effect = lower value",0.968
same,normalized growth,"locus YDR052C, strain DBF4, stronger effect = lower value",0.969
same,normalized growth,"locus YDR054C, strain cdc34, stronger effect = lower value",0.964
same,normalized growth,"locus YDR226W, strain ADK1, stronger effect = lower value",0.97
same,normalized growth,"locus YDR477W, strain SNF1, stronger effect = lower value",0.962
same,normalized growth,"locus YER123W, strain YCK3, stronger effect = lower value",0.953
same,normalized growth,"locus YER133W, strain GLC7, stronger effect = lower value",0.984
same,normalized growth,"locus YFL009W, strain cdc4, stronger effect = lower value",0.974
same,normalized growth,"locus YFL029C, strain CAK1, stronger effect = lower value",0.956
same,normalized growth,"locus YFR003C, strain YPI1, stronger effect = lower value",0.972
same,normalized growth,"locus YFR019W, strain FAB1, stronger effect = lower value",0.979
same,normalized growth,"locus YFR028C, strain CDC14, stronger effect = lower value",0.973
same,normalized growth,"locus YGR040W, strain KSS1, stronger effect = lower value",0.96
same,normalized growth,"locus YGR052W, strain FMP48, stronger effect = lower value",1.03
same,normalized growth,"locus YGR092W, strain DBF2, stronger effect = lower value",0.983
same,normalized growth,[2],0.958
same,normalized growth,"locus YHR079C, strain IRE1, stronger effect = lower value",0.936
same,normalized growth,"locus YHR082C, strain KSP1, stronger effect = lower value",0.991
same,normalized growth,"locus YHR205W, strain SCH9, stronger effect = lower value",0.932
same,normalized growth,"locus YIL147C, strain SLN1, stronger effect = lower value",0.969
same,normalized growth,"locus YJL095W, strain BCK1, stronger effect = lower value",0.954
same,normalized growth,"locus YJL128C, strain PBS2, stronger effect = lower value",0.925
same,normalized growth,"locus YJL157C, strain FAR1, stronger effect = lower value",0.987
same,normalized growth,"locus YJR016C, strain ILV3, stronger effect = lower value",0.974
same,normalized growth,"locus YJR066W, strain TOR1 (second series), stronger effect = lower value",0.967
same,normalized growth,"locus YJR066W, strain TOR1, stronger effect = lower value",0.978
same,normalized growth,"locus YKL048C, strain ELM1, stronger effect = lower value",0.947
same,normalized growth,"locus YKL067W, strain YNK1, stronger effect = lower value",0.961
same,normalized growth,"locus YKL101W, strain HSL1, stronger effect = lower value",0.939
same,normalized growth,"locus YKL193C, strain SDS22, stronger effect = lower value",0.969
same,normalized growth,"locus YKL203C, strain TOR2, stronger effect = lower value",1.02
same,normalized growth,"locus YLR113W, strain HOG1, stronger effect = lower value",0.872
same,normalized growth,"locus YLR133W, strain CKI1, stronger effect = lower value",0.965
same,normalized growth,"locus YLR403W, strain SFP1, stronger effect = lower value",0.953
same,normalized growth,"locus YML070W, strain DAK1, stronger effect = lower value",0.956
same,normalized growth,"locus YMR001C, strain CDC5, stronger effect = lower value",0.974
same,normalized growth,"locus YMR205C, strain PFK2 (second series), stronger effect = lower value",0.955
same,normalized growth,"locus YMR277W, strain FCP1, stronger effect = lower value",0.987
same,normalized growth,"locus YNL006W, strain LST8, stronger effect = lower value",0.982
same,normalized growth,"locus YNL020C, strain ARK1, stronger effect = lower value",0.969
same,normalized growth,"locus YNL161W, strain CBK1, stronger effect = lower value",0.969
same,normalized growth,"locus YNL183C, strain NPR1, stronger effect = lower value",0.96
same,normalized growth,"locus YNL207W, strain RIO2, stronger effect = lower value",0.97
same,normalized growth,"locus YNL222W, strain SSU72, stronger effect = lower value",0.975
same,normalized growth,"locus YNL307C, strain MCK1 (second series), stronger effect = lower value",0.987
same,normalized growth,"locus YOL078W, strain AVO1, stronger effect = lower value",0.976
same,normalized growth,"locus YOL136C, strain PFK27, stronger effect = lower value",0.958
same,normalized growth,"locus YOR061W, strain CKA2, stronger effect = lower value",0.961
same,normalized growth,"locus YOR119C, strain RIO1, stronger effect = lower value",0.983
same,normalized growth,"locus YOR231W, strain MKK1, stronger effect = lower value",0.929
same,normalized growth,"locus YOR329C, strain SCD5, stronger effect = lower value",0.966
same,normalized growth,"locus YPL031C, strain PHO85, stronger effect = lower value",0.978
same,normalized growth,"locus YPL153C, strain RAD53, stronger effect = lower value",0.956
same,normalized growth,"locus YPL204W, strain HRR25, stronger effect = lower value",0.978
same,normalized growth,"locus YPL209C, strain IPL1, stronger effect = lower value",0.969
same,normalized growth,"locus YPL256C, strain CLN2, stronger effect = lower value",0.882
same,normalized growth,"locus YPR025C, strain CCL1, stronger effect = lower value",0.975
same,normalized growth,"locus YPR106W, strain ISR1, stronger effect = lower value",0.96
same,normalized growth,"locus YPR111W, strain DBF20, stronger effect = lower value",0.963
same,normalized growth,"strain NNK1, stronger effect = lower value",0.958
same,normalized growth,"strain TSCII, stronger effect = lower value",0.968

# Reference: PubChem BioAssay AID1159580 (chemical genetic matrix, 2015)
